Experimental findings from the supplement of paper PMC10037445 are described below.

Assay [1] concerns RAW-Dual. The assay is described as follows: NF-kB SEAP reporter activity, fold change vs agonist alone; cytotoxicity flag (confluency mask): not cytotoxic; higher = enhanced NF-kB activity. In short, it runs like this: (§1)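 Library stock was pin-tooled at 50 nL into 384-well plates of RAW-Dual macrophages (50,000 cells/well, DMEM), followed 1 h later by a PRR agonist, and the cells were kept at 37 °C, 5% CO2. Supernatant collected after 20 hours was read for IRF by QuantiLuc luminescence and for NF-κB by QuantiBlue absorbance at 620 nm. Reporter activity is fold change over agonist-alone wells, and a well counted as cytotoxic when its IncuCyte confluency was below 70% of agonist controls in both mask sets.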

The subject of assay [2] is RAW-Dual. The assay is described as follows: NF-kB SEAP reporter activity, fold change vs agonist alone; higher = enhanced NF-kB activity. In short, it runs like this:
as §1

The subject of assay [3] is RAW-Dual. The assay is described as follows: NF-kB SEAP reporter activity, fold change vs agonist alone; cytotoxicity flag (confluency mask): cytotoxic (confluency <70% of control); higher = enhanced NF-kB activity. The essentials: as §1
Where [4] appears, read: agonist: ODN 1826 (TLR9) 0.5 ug/mL.
[5] abbreviates: agonist: Pam2CSK4 (TLR2/6) 0.1 ug/mL.
[6] abbreviates: agonist: Pam3CSK4 (TLR2/1) 0.1 ug/mL.
Where [7] appears, read: library stock concentration (final ~1000-fold dilution): 10 mM, cytotoxicity flag (confluency mask): not cytotoxic, agonist: Imiquimod (TLR7) […].
Setting [8] is: library stock concentration (final ~1000-fold dilution): 10 mM, cytotoxicity flag (confluency mask): not cytotoxic, agonist: MPLA (TLR4) […].
The mark [9] stands for this setting: library stock concentration (final ~1000-fold dilution): 10 mM, cytotoxicity flag (confluency mask): cytotoxic (confluency <70% of control), agonist: Imiquimod (TLR7) […].
[10] abbreviates: library stock concentration (final ~1000-fold dilution): 10 mM, cytotoxicity flag (confluency mask): cytotoxic (confluency <70% of control), agonist: MPLA (TLR4) […].

Each structure is given as a SMILES string. Over roughly 2,900 compounds, “NF-kB SEAP reporter activity, fold change vs agonist alone” has its median near 0.99; the highest 2% begin near 2.6. For the sample, the highest values were picked, then their nearest neighbours and some compounds at random.

`Cc1nc[nH]c1CN1CCc2c(c3ccccc3n2C)C1=O.Cl` (library stock concentration (final ~1000-fold dilution): 2 mM water): the “NF-kB SEAP reporter activity” value was found to be 1.14 in the assay on RAW-Dual [1] (agonist: LPS (TLR4) 0.1 ug/mL), 1.09 in the assay with RAW-Dual [1] (setting [4]), 1.15 in the assay with RAW-Dual [1] (setting [5]) and 0.961 with RAW-Dual [1] (setting [6]).
The matching figures for `NC(CSCCCO)C(=O)O` (stereo unspecified) (library stock concentration (final ~1000-fold dilution): 10 mM water): 1.11, 1.09, 1.22 and 1.09.
For the compound `NC(CSCCCO)C(=O)O` (stereo unspecified), the “NF-kB SEAP reporter activity” value worked out at 0.937 with RAW-Dual [2] (library stock concentration (final ~1000-fold dilution): 10 mM water, cytotoxicity flag (confluency mask): not cytotoxic, agonist: Imiquimod (TLR7) […]) and 1.04 in the assay with RAW-Dual [2] (library stock concentration (final ~1000-fold dilution): 10 mM water, cytotoxicity flag (confluency mask): not cytotoxic, agonist: MPLA (TLR4) […]).
In the case of `C=CC1(C)CC(OC(=O)CSC(C)(C)CNC(=O)C(N)C(C)C)C2(C)C(C)CCC3(CCC(=O)C32)C(C)C1O.Cl` (stereo unspecified), the results for the “NF-kB SEAP reporter activity” value in the assay with RAW-Dual [2] (setting [7]) and in the assay on RAW-Dual [2] (setting [8]) were 0.86 and 1.25, respectively.
`C=CC1(C)CC(OC(=O)CSC(C)(C)CNC(=O)C(N)C(C)C)C2(C)C(C)CCC3(CCC(=O)C32)C(C)C1O.Cl` (stereo unspecified) (library stock concentration (final ~1000-fold dilution): 10 mM): the “NF-kB SEAP reporter activity” value was 1.22 in the assay with RAW-Dual [1] (agonist: LPS (TLR4) 0.1 ug/mL), 0.971 with RAW-Dual [1] (setting [4]), 0.669 in the assay on RAW-Dual [1] (setting [5]) and 0.845 in the assay with RAW-Dual [1] (setting [6]).
`CCCCCCCCCCCCCCCC(=O)NC(CCSC)C(=O)NCC(=O)NC(Cc1ccc(O)cc1)C(=O)NC(CCC(N)=O)C(=O)NC(CCCCN)C(=O)NC(CCCCN)C(=O)NC(CC(C)C)C(=O)NC(CCCNC(=N)N)C(=O)NC(CO)C(=O)NC(CCSC)C(=O)NC(C(=O)NC(CC(=O)O)C(=O)NC(CCCCN)C(=O)NC(Cc1ccc(O)cc1)C(=O)NC(CCCNC(=N)N)C(=O)NC(CC(C)C)C(=O)O)C(C)O` (stereo unspecified) (library stock concentration (final ~1000-fold dilution): 10 mM): the “NF-kB SEAP reporter activity” value with RAW-Dual [3] (agonist: LPS (TLR4) 0.1 ug/mL) stood at 0.885; in the assay on RAW-Dual [3] (setting [4]), 0.714; in the assay on RAW-Dual [3] (setting [5]), 0.614; with RAW-Dual [3] (setting [6]), 0.68.
Consider `CCCCCCCCCCCCCCCC(=O)NC(CCSC)C(=O)NCC(=O)NC(Cc1ccc(O)cc1)C(=O)NC(CCC(N)=O)C(=O)NC(CCCCN)C(=O)NC(CCCCN)C(=O)NC(CC(C)C)C(=O)NC(CCCNC(=N)N)C(=O)NC(CO)C(=O)NC(CCSC)C(=O)NC(C(=O)NC(CC(=O)O)C(=O)NC(CCCCN)C(=O)NC(Cc1ccc(O)cc1)C(=O)NC(CCCNC(=N)N)C(=O)NC(CC(C)C)C(=O)O)C(C)O` (stereo unspecified), for which the “NF-kB SEAP reporter activity” value in the assay with RAW-Dual [2] (setting [9]) and with RAW-Dual [2] (setting [10]) was 1.02 in each case.
For the compound `COc1ccc(Oc2cc(NCCC(F)(F)F)c3ncc(-c4ccc(C(=O)NC5CC5)c(C)c4)n3n2)c(F)c1F`, the “NF-kB SEAP reporter activity” value with RAW-Dual [2] (setting [7]) turned out to be 1.19; in the assay on RAW-Dual [2] (setting [8]), 1.32.
As for `COc1ccc(Oc2cc(NCCC(F)(F)F)c3ncc(-c4ccc(C(=O)NC5CC5)c(C)c4)n3n2)c(F)c1F` (library stock concentration (final ~1000-fold dilution): 10 mM), the “NF-kB SEAP reporter activity” value is 2.44 in the assay on RAW-Dual [1] (agonist: LPS (TLR4) 0.1 ug/mL), 1.78 in the assay with RAW-Dual [1] (setting [4]), 0.636 in the assay on RAW-Dual [1] (setting [5]) and 0.913 in the assay with RAW-Dual [1] (setting [6]).
On the same counts, the results for `COc1cccc(CCc2ccccc2OCC(CN(C)C)OC(=O)CCC(=O)O)c1.Cl` (stereo unspecified) (library stock concentration (final ~1000-fold dilution): 10 mM) are 1.33, 0.733, 1.03 and 0.924.
Take `COc1cccc(CCc2ccccc2OCC(CN(C)C)OC(=O)CCC(=O)O)c1.Cl` (stereo unspecified): the entries for the “NF-kB SEAP reporter activity” value with RAW-Dual [2] (setting [7]) and in the assay on RAW-Dual [2] (setting [8]) were 1.22 and 1.03, respectively.
On the same counts, the results for `Cc1cc(Cl)ccc1OCCCC(=O)NO` are 1.35 and 1.31.
For `Cc1cc(Cl)ccc1OCCCC(=O)NO` (library stock concentration (final ~1000-fold dilution): 10 mM), the “NF-kB SEAP reporter activity” value amounted to 1.51 in the assay on RAW-Dual [1] (agonist: LPS (TLR4) 0.1 ug/mL), 0.823 in the assay on RAW-Dual [1] (setting [4]), 0.939 in the assay with RAW-Dual [1] (setting [5]) and 0.726 in the assay on RAW-Dual [1] (setting [6]).
As to `Cc1cc(C)cc(C(=O)NOCCCCCC(=O)NO)c1`, the “NF-kB SEAP reporter activity” value with RAW-Dual [2] (setting [9]) was 1.41; with RAW-Dual [2] (setting [10]), 2.74.
Consider `Cc1cc(C)cc(C(=O)NOCCCCCC(=O)NO)c1` (library stock concentration (final ~1000-fold dilution): 10 mM), for which the “NF-kB SEAP reporter activity” value with RAW-Dual [3] (agonist: LPS (TLR4) 0.1 ug/mL) worked out at 5.28; with RAW-Dual [3] (setting [4]), 2.33; with RAW-Dual [3] (setting [5]), 0.935; in the assay with RAW-Dual [3] (setting [6]) it was 1.43.
